Bioassay records from PubChem BioAssay.
A selection: hits, their analogues and other compounds. The true share with any hit is near 20%.
Cycloheximide cs: Cycloheximide Counterscreen for Small Molecule Inhibitors of Shiga Toxin; cell reporter, cycloheximide protein synthesis inhibition counterscreen; max response, %; 300,000 tested, 12% active; AID 2314, 2010; in the data active means max response mostly above about 13%, no sharp cut-off; inactive means mostly below about 14%; further: read at 38.3 µM for the half of the compounds with a filed dose; 0% is about no effect
HCMV inh: qHTS Assay for inhibitors of the human cytomegalovirus (HCMV). HFF cells, HCMV-luciferase reporter, 72 h; hits give low values. activity change, negative = inhibition, % at 57.5 µM. 410,000 tested, 4.5% active. AID 1259415, 2018; in the data active means activity change below about -60%; inconclusive means no clear call, values can overlap the other calls; inactive means above about -39%; further: on the % scale 0 is the no-effect control and ±100 the full control effect
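Compounds were evaluated in HFFs infected with an HCMV luciferase reporter virus (MOI 1 PFU/cell). Luciferase in lysates collected 72 h post infection served as the replication measure.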
Pf growth 96h: Primary qHTS for delayed death inhibitors of the malarial parasite plastid, 96 hour incubation. P. falciparum luciferase reporter growth, 96 h. 320,000 tested, 6.9% active. AID 504834, 2011. Potency, µM (top dose mostly 28.7 µM), for the others: top-dose activity change, negative = inhibition, hits mostly inhibitors; further: potency means the concentration at half of the fitted maximal effect; on the % scale 0 is the no-effect control and ±100 the full control effect
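Plates of compound plus infected erythrocytes (2% hematocrit, 0.05% parasitemia final) incubate 96 hours, 37 C, 5% CO2. Detection reagent added; reduced luminescence from the parasites' luciferase reporter flags inhibition.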
Pf growth 48h: Primary qHTS for delayed death inhibitors of the malarial parasite plastid, 48 hour incubation. P. falciparum luciferase growth in erythrocytes, 48 h. 310,000 tested, 5.9% active. AID 504832, 2011. Potency, µM (series often up to 28.7 µM), for the others: top-dose activity change, negative = inhibition, most hits filed as inhibitors; further: potency means the concentration at half of the fitted maximal effect; on the % scale 0 is the no-effect control and ±100 the full control effect
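Firefly luciferase activity from engineered P. falciparum reports growth; inhibitors lower the luminescent signal. Cultures contained 2% hematocrit erythrocytes at 0.1% final parasitemia.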
Shiga toxin inh: A qHTS for Small Molecule Inhibitors of Shiga Toxin; Vero cells, Shiga toxin protein synthesis inhibition reporter; inhibition, % at 38.7 µM; 290,000 tested, 9.2% active; in the data active means inhibition mostly above about 28%, no sharp cut-off; inactive means mostly below about 43%; further: 0% is about no effect
Active calls of the source: *. Unless noted, the call rests on the fitted dose curve; in most records, active means well fitted inhibition curve with a large enough effect; inconclusive means small, poorly fitted or top-dose-only effect, or another doubt; inactive means no such curve, though single readings can be large or run the other way.

What do the screens show for `COc1ccc(C(=O)NCC(c2ccc(N(C)C)cc2)N2CCOCC2)cc1` (configuration not stated)?
HCMV inh: -76.6*

Results for Cc1cccc(CC(C)NC(=O)c2oc3c(F)cccc3c2C)n1 (configuration not stated) ?
Cycloheximide cs: 15.3*; HCMV inh: 23.7; Pf growth 96h: inconclusive; Pf growth 48h: 12.0%; Shiga toxin inh: 29.0*

How did COc1ccc(N2CCN(C(=O)c3ccc(NS(=O)(=O)c4cccc(F)c4)cc3)CC2)cc1 do in these assays?
Cycloheximide cs: 11.1*; HCMV inh: 7.5; Pf growth 96h: inconclusive; Pf growth 48h: -22.0%; Shiga toxin inh: 12.5

Results for CCn1c2cc(C)sc2c2cnn(Cc3ccccc3F)c(=O)c21 ?
Cycloheximide cs: 16.4; Shiga toxin inh: -4.5

How did COc1ccc(N2CCN(CC(=O)Nc3ccccc3C(=O)NC(C)c3ccccc3)CC2)cc1 (configuration not stated) do in these assays?
HCMV inh: -5.3

How did CCS(=O)(=O)NCCc1csc2nc(-c3ccc(C)cc3)nn12 do in these assays?
HCMV inh: -8.8

What do the screens show for `CCn1ccnc1CN1CCN(CC(C)C)C(CCO)C1` (configuration not stated)?
Cycloheximide cs: 2.3; HCMV inh: 40.4; Pf growth 96h: 0.4%; Pf growth 48h: 6.5%; Shiga toxin inh: -3.4

What do the screens show for `Cc1nnc(SCCn2c(N(C)Cc3ccccc3)nc3c2c(=O)[nH]c(=O)n3C)s1`?
Cycloheximide cs: -6.6; HCMV inh: -5.6; Pf growth 96h: inconclusive; Shiga toxin inh: -6.9

What do the screens show for `O=C(NCCCc1nc2ccccc2[nH]1)c1ccco1`?
Cycloheximide cs: 5.7; HCMV inh: 28.4; Pf growth 96h: 9.28µM*; Pf growth 48h: 27.3%; Shiga toxin inh: 2.9

How did CC(=O)Nc1ccccc1/C=C/c1ccc2c(C)ccc(O)c2n1 do in these assays?
Cycloheximide cs: 17.1*; HCMV inh: -27.8; Pf growth 96h: -23.1%; Pf growth 48h: 19.1%; Shiga toxin inh: 17.6

How did c1ccc(OCc2nn3c(-c4cccnc4)nnc3s2)cc1 do in these assays?
Cycloheximide cs: 0.1; HCMV inh: -38.8; Pf growth 96h: 11.7µM*; Pf growth 48h: inconclusive; Shiga toxin inh: 35.1

How did CNC(=O)c1ccc(OC2CSC2)cc1 do in these assays?
Cycloheximide cs: 13.9; HCMV inh: -18.8; Pf growth 96h: 30.6%; Pf growth 48h: 8.6%; Shiga toxin inh: -2.1

How did COc1cccc(CNC(=O)CCC2CCCN(C(=O)c3cc(C)on3)C2)c1 (configuration not stated) do in these assays?
Cycloheximide cs: -1.3; HCMV inh: -11.4; Pf growth 96h: 45.6%; Pf growth 48h: 14.8%; Shiga toxin inh: 14.1

How did C/C(=N\NC(=O)c1ccc2c(c1)OCO2)c1cccnc1 do in these assays?
Cycloheximide cs: 36.8*; HCMV inh: 95.4; Pf growth 96h: -7.3%; Pf growth 48h: 18.2%; Shiga toxin inh: 89.7*

How did Cc1cn(C)c(CC(=O)Nc2cccc(Cl)c2C)c1C(=O)O do in these assays?
HCMV inh: 7.8

Results for O=c1c2ccccc2[nH]c2ccc(F)cc12 ?
Cycloheximide cs: 9.8; HCMV inh: inconclusive; Pf growth 96h: 3.3%; Pf growth 48h: inconclusive; Shiga toxin inh: -6.0

How did CC(=O)N1c2c(cc(Br)cc2S(=O)(=O)N2CCN(c3ccccc3F)CC2)CC1C (configuration not stated) do in these assays?
Cycloheximide cs: -3.0; HCMV inh: -67.2*; Pf growth 96h: 11.7µM*; Pf growth 48h: inconclusive; Shiga toxin inh: -17.6

Results for Cc1ccc(C)c(NC(=O)c2cc(=O)c3ccccc3o2)c1 ?
Cycloheximide cs: 33.2*; HCMV inh: -37.0; Pf growth 96h: 13.1µM*; Pf growth 48h: 117.3%; Shiga toxin inh: 16.7

Results for N#C/C(=C(/O)COc1ccc(Cl)cc1)c1nc2ccccc2s1 ?
Cycloheximide cs: -0.7; HCMV inh: -1.9; Pf growth 96h: 8.6%; Pf growth 48h: 2.6%; Shiga toxin inh: -3.7

How did CCN(C(=O)c1cnc(NC(C)C)cc1C(F)(F)F)c1ccc(Cl)cc1Cl do in these assays?
Cycloheximide cs: -1.3; HCMV inh: -9.3; Pf growth 96h: 11.7µM*; Pf growth 48h: 2.94µM*; Shiga toxin inh: -5.6

Results for COc1ccc(S(=O)(=O)NCC2(N3CCOCC3)CCCCC2)cc1OC ?
HCMV inh: -5.0; Pf growth 96h: -8.6%; Pf growth 48h: inconclusive

How did O=C(/C(C=Nc1cccc(C(F)(F)F)c1)=C(/O)c1ccco1)C(F)(F)F do in these assays?
Cycloheximide cs: 92.9*; HCMV inh: 65.4; Pf growth 96h: 19.9%; Pf growth 48h: 53.2%; Shiga toxin inh: 126.5*

What do the screens show for `O=C(CCOc1ccccc1)Nc1ccccc1F`?
Cycloheximide cs: 32.4*; Pf growth 96h: 4.0%; Pf growth 48h: 42.5%; Shiga toxin inh: 73.8*

Results for CC(C)CNC(=O)COC(=O)c1cc(S(=O)(=O)N2CCCCC2)ccc1N1CCOCC1 ?
Cycloheximide cs: 5.7; HCMV inh: -0.5; Pf growth 96h: inconclusive; Pf growth 48h: inconclusive; Shiga toxin inh: -7.7

How did Cc1c(C(=O)NCCC2=CCCCC2)sc2ncnc(N3CCCCC3C)c12 (configuration not stated) do in these assays?
Cycloheximide cs: -5.9; HCMV inh: -38.8; Pf growth 96h: 2.62µM*; Pf growth 48h: inconclusive; Shiga toxin inh: 3.9

What do the screens show for `COCC(=O)Nc1c(C(=O)Nc2ccc3c(c2)OCCO3)oc2ccccc12`?
Cycloheximide cs: 35.6*; HCMV inh: 55.6; Pf growth 96h: inactive; Pf growth 48h: 368.6%; Shiga toxin inh: 93.4*

Results for CCCNC(=O)C1(C)CCN(C(=O)c2ccccc2OC)C1 (configuration not stated) ?
HCMV inh: -17.4

Results for CCC(CC)C(=O)Nc1ccc(S(=O)(=O)N2CCC(c3nc4ccccc4s3)CC2)cc1 ?
HCMV inh: 6.8

How did O=S1(=O)CC(N2CCCCC2)CN1CCc1ccccc1 (configuration not stated) do in these assays?
HCMV inh: -4.2

Results for O=c1oc2ccccc2cc1NCc1ccccc1O ?
Cycloheximide cs: 54.8*; HCMV inh: 60.6; Pf growth 96h: inconclusive; Pf growth 48h: 89.7%; Shiga toxin inh: 123.2*

Results for C=C(C)CNC(=S)NNC(=O)CCn1c2ccc(Cl)cc2c2cc(Cl)ccc21 ?
Cycloheximide cs: -0.2; HCMV inh: -82.5*; Pf growth 96h: 44.6%; Pf growth 48h: 2.33µM*; Shiga toxin inh: 10.9

How did c1cnc2ccc(C(c3nnnn3C3CCCC3)N3CCN(c4nc5ccccc5s4)CC3)cc2c1 (configuration not stated) do in these assays?
Cycloheximide cs: 28.9; HCMV inh: -25.3; Pf growth 96h: 1.4%; Pf growth 48h: 5.22µM*; Shiga toxin inh: 12.7
